Measured values published in PubChem BioAssay (NCI).
Compounds without any hit were thinned out: in the full panel of roughly 83,000, 20% have a hit.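 Note: values are percent growth. 100 is the growth of untreated cells, values between 100 and 0 indicate rising inhibition; between -100 and 0 indicates cell death.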 The source made the active and inactive calls. The calls were made as follows: active = growth percent below 10; inactive = the rest.

Tests used:
Test in all cases: NCI-60 one-dose screen, 48 h (100 = growth as untreated, 0 = no growth, -100 = all killed)
Settings in all cases: 10 µM unless noted
HCT-15 colon = system: HCT-15 colon
HT29 colon = system: HT29 colon
SNB-75 CNS = system: SNB-75 CNS
SNB-19 CNS = system: SNB-19 CNS
U251 CNS = system: U251 CNS
PC-3 prostate = system: PC-3 prostate
SK-MEL-5 melanoma = system: SK-MEL-5 melanoma
UACC-62 melanoma = system: UACC-62 melanoma
LOX IMVI melanoma = system: LOX IMVI melanoma
SK-MEL-28 melanoma = system: SK-MEL-28 melanoma

Measured: growth

CCc1nc(C)cn1C(=O)OCc1nc2nc(Cl)nc(N3CCOCC3)c2[nH]1
active: HCT-15 colon -28.1% | HT29 colon -63.1% | SNB-75 CNS 1.78% | U251 CNS -55.3% | PC-3 prostate -63.5% | SK-MEL-5 melanoma -35.8% | UACC-62 melanoma -88.4% | LOX IMVI melanoma -80.9%
inactive: SNB-19 CNS 55.8%

COc1ccc2c(Nc3ccc(NS(C)(=O)=O)cc3)c3ccccc3nc2c1
active: HCT-15 colon 1.84% | HT29 colon -45.4% | SNB-75 CNS -15.8% | U251 CNS 4.96% | PC-3 prostate 6.89% | SK-MEL-5 melanoma -94.6% | UACC-62 melanoma -65.4%
inactive: SNB-19 CNS 13.2%

CC(=O)c1c(-c2ccc(OC(F)(F)F)cc2)nc2ccccn12
inactive: HCT-15 colon 94.9% | HT29 colon 74.2% | SNB-75 CNS 91.9% | SNB-19 CNS 99.1% | U251 CNS 89.8% | PC-3 prostate 95.1% | SK-MEL-5 melanoma 96.6% | UACC-62 melanoma 105% | LOX IMVI melanoma 91.6%

COC(=O)C1=C(C(=O)ONCCN(C)C)C2C=CC1(C(Cc1ccccc1)Nc1ccc(F)cc1)O2 (centres undefined)
inactive: HCT-15 colon 48.1% | HT29 colon 75.1% | SNB-75 CNS 106% | SNB-19 CNS 105% | U251 CNS 100% | PC-3 prostate 105% | SK-MEL-5 melanoma 105% | UACC-62 melanoma 90.9%

O=C(Nc1sc2c(c1C(=O)O)CCCC2)c1cccc(C(F)(F)F)c1
inactive: HCT-15 colon 89.3% | HT29 colon 97.7% | SNB-75 CNS 104% | SNB-19 CNS 100% | U251 CNS 88.3% | PC-3 prostate 90.8% | SK-MEL-5 melanoma 81.2% | UACC-62 melanoma 77.5% | LOX IMVI melanoma 102%

N#Cc1ccc(-c2ccc3c(c2)NC(=O)/C3=C\c2ccc[nH]2)cc1
inactive: HCT-15 colon 58.3% | HT29 colon 103% | SNB-75 CNS 57% | SNB-19 CNS 99.3% | U251 CNS 103% | PC-3 prostate 84.7% | SK-MEL-5 melanoma 85.4% | UACC-62 melanoma 88.4% | LOX IMVI melanoma 97.5%

NS(=O)(=O)c1cccc(NC(=O)C(=O)C2C(=O)Nc3ccccc32)c1 (centres undefined)
inactive: HCT-15 colon 99.8% | HT29 colon 102% | SNB-75 CNS 74.6% | SNB-19 CNS 100% | U251 CNS 107% | PC-3 prostate 88.8% | SK-MEL-5 melanoma 96.7% | UACC-62 melanoma 94.4% | LOX IMVI melanoma 95.6% | SK-MEL-28 melanoma 107%

O=C(/C=C/c1ccc[nH]1)c1ccc(-n2ccc(C(F)(F)F)n2)cc1
active: PC-3 prostate 8.84%
inactive: HCT-15 colon 86.6% | HT29 colon 97.3% | SNB-75 CNS 51.6% | SNB-19 CNS 75.5% | U251 CNS 20% | SK-MEL-5 melanoma 99.9% | UACC-62 melanoma 90.3% | LOX IMVI melanoma 97.1%

Cn1c2c(Cl)c(Cl)ccc2c2cc(N)[nH]c(=O)c21
inactive: HCT-15 colon 97.1% | HT29 colon 92.8% | SNB-75 CNS 77.7% | SNB-19 CNS 98.4% | U251 CNS 93.8% | PC-3 prostate 64.6% | SK-MEL-5 melanoma 81.7% | UACC-62 melanoma 87.2% | LOX IMVI melanoma 76.1%

COc1cccc(C(Cc2ccccc2)Nc2ccccc2)c1OC (centres undefined)
inactive: HCT-15 colon 91.3% | HT29 colon 73% | SNB-75 CNS 90.1% | SNB-19 CNS 104% | U251 CNS 89.8% | PC-3 prostate 83.2% | SK-MEL-5 melanoma 97.1% | UACC-62 melanoma 88.7% | LOX IMVI melanoma 98.1%

Fc1ccccc1CSc1ncnc2nc[nH]c12
inactive: HCT-15 colon 114% | HT29 colon 107% | SNB-75 CNS 105% | SNB-19 CNS 94.3% | U251 CNS 106% | PC-3 prostate 105% | SK-MEL-5 melanoma 105% | UACC-62 melanoma 94.2% | LOX IMVI melanoma 96.4%

Cc1cc(C(=O)Nc2ncnc3nc[nH]c23)no1
inactive: HCT-15 colon 102% | HT29 colon 103% | SNB-75 CNS 79.5% | SNB-19 CNS 96.6% | U251 CNS 105% | PC-3 prostate 97% | SK-MEL-5 melanoma 101% | UACC-62 melanoma 97% | LOX IMVI melanoma 99.4%

Nc1c(C(=O)Nc2ccc(Cl)cc2)cc(-c2nc3ccccc3s2)c(=O)n1NS(=O)(=O)c1ccc(Cl)cc1
inactive: HCT-15 colon 96.7% | HT29 colon 104% | SNB-75 CNS 84.1% | SNB-19 CNS 99.8% | U251 CNS 104% | PC-3 prostate 104% | SK-MEL-5 melanoma 96.4% | UACC-62 melanoma 89.8% | LOX IMVI melanoma 99.3%

Cc1ccccc1C(c1ccccc1)c1ccccc1C
inactive: HCT-15 colon 95.6% | HT29 colon 95.8% | SNB-75 CNS 79.5% | SNB-19 CNS 98.7% | U251 CNS 99.3% | PC-3 prostate 83.2% | SK-MEL-5 melanoma 77.8% | UACC-62 melanoma 100% | LOX IMVI melanoma 94.9%

O=C(O)CCCCCCCCCCCCCCC(=O)O
inactive: HCT-15 colon 104% | HT29 colon 104% | SNB-75 CNS 88.2% | SNB-19 CNS 99.1% | U251 CNS 93.7% | PC-3 prostate 92.6% | SK-MEL-5 melanoma 103% | UACC-62 melanoma 95.1% | LOX IMVI melanoma 98.6%

CCCNC(=O)Oc1ccc(/C(=C(\C)c2ccccc2)c2ccc(OCCN3CCCCC3)cc2)cc1
inactive: HCT-15 colon 19.2% | SNB-75 CNS 88.9% | SNB-19 CNS 79% | U251 CNS 56.4% | PC-3 prostate 57.1% | SK-MEL-5 melanoma 77.8% | UACC-62 melanoma 70.6% | LOX IMVI melanoma 73.8%
active: HT29 colon 4.11%

Cc1ccc2[nH]c(=S)n(-c3ccc(S(=O)(=O)Nc4ccc(Cl)nn4)cc3)c(=O)c2c1
inactive: HCT-15 colon 101% | HT29 colon 103% | SNB-75 CNS 97.8% | SNB-19 CNS 97.5% | U251 CNS 100% | PC-3 prostate 103% | SK-MEL-5 melanoma 101% | UACC-62 melanoma 98.5% | LOX IMVI melanoma 100%

COc1ccc(NS(=O)(=O)c2ccc(C)cc2)c([N+](=O)[O-])c1
inactive: HCT-15 colon 107% | HT29 colon 107% | SNB-75 CNS 105% | SNB-19 CNS 102% | U251 CNS 93.3% | PC-3 prostate 97.5% | SK-MEL-5 melanoma 96.8% | UACC-62 melanoma 86% | LOX IMVI melanoma 95.2%

Cc1ccc(C(c2c(O)c3cc(Br)ccc3[nH]c2=O)c2c(O)c3cc(Br)ccc3[nH]c2=O)cc1
inactive: HCT-15 colon 79.1% | HT29 colon 97.5% | SNB-75 CNS 83.7% | SNB-19 CNS 93% | U251 CNS 83.7% | PC-3 prostate 75.5% | SK-MEL-5 melanoma 73.3% | UACC-62 melanoma 63.2% | LOX IMVI melanoma 84.1%

CCN(CC)CCSCCCNc1c(C)cnc2cc(Cl)ccc12
inactive: HCT-15 colon 76.7% | HT29 colon 54.9% | SNB-75 CNS 85.4% | SNB-19 CNS 104% | U251 CNS 84% | PC-3 prostate 85.1% | SK-MEL-5 melanoma 75.3% | UACC-62 melanoma 93.9% | LOX IMVI melanoma 79.5%

O=C1CCCCCCCCC(O)C(O)CCCC(c2cccs2)O1 (centres undefined)
inactive: HCT-15 colon 96.7% | HT29 colon 114% | SNB-75 CNS 102% | SNB-19 CNS 87.1% | U251 CNS 98.3% | PC-3 prostate 88.2% | SK-MEL-5 melanoma 91% | UACC-62 melanoma 81.8% | LOX IMVI melanoma 96.5%

CCN(CC)CCCCCCNc1cc(OC)cc2cccnc12
active: HCT-15 colon -4.8% | HT29 colon -44.8% | U251 CNS 5.33% | LOX IMVI melanoma -60.4%
inactive: SNB-75 CNS 75.5% | SNB-19 CNS 95.6% | PC-3 prostate 82.8% | SK-MEL-5 melanoma 68.5% | UACC-62 melanoma 102%

O=C(N=Nc1c(O)[nH]c2ccc(F)cc12)c1cc2ccccc2[nH]1
inactive: HCT-15 colon 96% | HT29 colon 109% | SNB-75 CNS 99.6% | SNB-19 CNS 97.7% | U251 CNS 94.7% | PC-3 prostate 103% | SK-MEL-5 melanoma 99.7% | UACC-62 melanoma 96.1% | LOX IMVI melanoma 97.3%

c1ccc(Cn2nc3c(c2-c2ccccc2)-c2oncc2CC3)cc1
inactive: HCT-15 colon 99.3% | HT29 colon 96.3% | SNB-75 CNS 84.6% | SNB-19 CNS 102% | U251 CNS 87.9% | PC-3 prostate 68.5% | SK-MEL-5 melanoma 84.8% | UACC-62 melanoma 76.2% | LOX IMVI melanoma 90.2%

Nc1c(Cl)cc([N+](=O)[O-])cc1Br
inactive: HCT-15 colon 103% | HT29 colon 103% | SNB-75 CNS 108% | SNB-19 CNS 116% | U251 CNS 101% | PC-3 prostate 96.1% | SK-MEL-5 melanoma 98.9% | UACC-62 melanoma 102% | LOX IMVI melanoma 104%

COC(=O)N[C@H]1CCc2cc(OC)c(OC)c(OC)c2-c2ccc(SC)c(=O)cc21
active: HCT-15 colon 9.48% | HT29 colon 2.35% | SK-MEL-5 melanoma -42.9%
inactive: SNB-75 CNS 32.4% | SNB-19 CNS 31.1% | U251 CNS 12.8% | PC-3 prostate 22.4% | UACC-62 melanoma 34.9% | LOX IMVI melanoma 15.7%

Cc1[nH]c(C(=O)Nc2ccccc2OCc2cccc(C(=O)NCCN)c2)c(Cl)c1Cl
inactive: HCT-15 colon 86.3% | HT29 colon 38.2% | SNB-75 CNS 86.2% | SNB-19 CNS 58.3% | PC-3 prostate 79.7% | SK-MEL-5 melanoma 95.3% | UACC-62 melanoma 92.6%
active: U251 CNS 4.71%

CC(N)C(=O)NNc1n[nH]c(=S)n1N (centres undefined)
inactive: HCT-15 colon 93.9% | HT29 colon 109% | SNB-75 CNS 92.8% | SNB-19 CNS 99.1% | U251 CNS 103% | PC-3 prostate 99.6% | SK-MEL-5 melanoma 97.5% | UACC-62 melanoma 102% | LOX IMVI melanoma 98.5%

C(=N\Nc1ncc(-c2cc3cc4c(cc3o2)OCO4)s1)/c1c[nH]c2ccccc12
active: HCT-15 colon 6.56% | SNB-75 CNS -0.264% | SNB-19 CNS 3.35% | U251 CNS -10% | PC-3 prostate 1.87% | SK-MEL-5 melanoma 5.79% | UACC-62 melanoma 1.76% | LOX IMVI melanoma -94%
inactive: HT29 colon 23.2%

CC(C)(C#N)N1CCN(c2ccccc2Cl)CC1
inactive: HCT-15 colon 103% | HT29 colon 96.4% | SNB-75 CNS 102% | SNB-19 CNS 118% | U251 CNS 102% | PC-3 prostate 102% | SK-MEL-5 melanoma 114% | UACC-62 melanoma 112% | LOX IMVI melanoma 87.3% | SK-MEL-28 melanoma 112%
